# Compounds without any hit were thinned out: in the full panel of roughly 83,000, 20% have a hit.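 For each line, cells grew in 96-well plates with the test compound present at a single concentration for 48 hours.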 Calls of active or inactive are those of the source.
# System: OVCAR-8 ovarian
# Test: NCI-60 one-dose screen, 48 h (100 = growth as untreated, 0 = no growth, -100 = all killed)
# Settings: 10 µM unless noted
# Description: Growth inhibition of the OVCAR-8 human tumor cell line is measured as a screen for anti-cancer activity. Cells are grown in 96 well plates and exposed to the test compound for 48 hours. Compounds are tested at a single concentration, which is 10^-5 M for most compounds. The reported endpoint is percent growth (GI% or GIPRCNT), where numbers from 0 - 100% represent growth inhibition, and numbers from -100% - 0 represent cell death. For example, a value of 40 represents 60% growth inhibition. A value of 0 means no net growth occurred over the course of the experiment. A value of -40 indicates 40% of cells at the beginning of the experiment died by the end of the experiment. A value of -100 means all cells are dead at the end of the experiment.
# NCI-60 Human Tumor Cell Lines Screen was performed using the standard one-dose NCI protocol, which is described in more detail at https://dtp.cancer.gov/discovery_development/nci-60/default.htm.
# Compounds with GIPRCNT values below 10 were considered active. Activity score was based on GIPRCNT using the following formula: […]
# Score is 0 for GIPRCNT values of 100 or above, 50 for GIPRCNT values of 0, and 100 for GIPRCNT values of -100.
row,Structure (SMILES),growth
1,COc1ccc(NC(=O)Cn2c(/C=C/c3cccc([N+](=O)[O-])c3)nc3ccccc3c2=O)cc1,43.3% (inactive)
2,O=C(Cn1c(/C=C/c2cccc([N+](=O)[O-])c2)nc2ccccc2c1=O)Nc1ccccc1,35.7% (inactive)
3,COc1ccc(C2CC(c3ccc(S(=O)(=O)NCCNc4nc(Nc5ccc(F)cc5)nc(N(C)C)n4)cc3)=Nc3c(N)nc(N)nc3N2)cc1 (stereo not given),79.5% (inactive)
4,COc1ccc(C2=NN(c3ccccc3)C(c3ccc(OCc4ccccc4)c(OC)c3)C2)cc1OC (stereo not given),92.6% (inactive)
5,CCOC(=O)C1=C(N)N(c2ccccc2)C2=C(C(=O)CC(C)(C)C2)C1c1ccc(N2CCOCC2)cc1 (stereo not given),97.1% (inactive)
6,CCN(CC)c1ccnc(CNCCSC(c2ccccc2)(c2ccccc2)c2ccc(OC)cc2)c1,-78.6% (active)
7,CC(=O)Oc1ccccc1C(=O)[Se]C(=NC1CCCCC1)NC1CCCCC1,-81.8% (active)
8,CN1CCN(c2ccc3c(c2)nc(NNC(=O)c2cnccn2)c2cccn23)CC1,-79.4% (active)
9,OCNc1ccc(-n2cnc3cc(-c4ccc(O)cc4)ccc32)cc1C(F)(F)F,16% (inactive)
10,NC(=S)Nc1cccc(NC(N)=S)c1,94% (inactive)
11,CCN(CC)C(=O)N/C(N)=N/c1nc2ccccc2s1,55.5% (inactive)
12,CC12CC[C@@H]3[C@]4(C)COC(c5cn[nH]c5-c5ccc(Br)cc5)O[C@@H]4CC[C@@]3(C)[C@@H]1CC(C1=CCOC1=O)O2 (stereo not given in full),62.6% (inactive)
13,O=C1N/C(=N\c2nccs2)S/C1=C\C=C/c1ccccc1,13.7% (inactive)
14,COC(OC)C1=C(C)OC(N)=C(C#N)C12C(=O)Nc1ccccc12 (stereo not given),91.9% (inactive)
15,C=C1CC[C@@H]2[C@]3(C)COC(c4cn(-c5ccccc5)nc4-c4cccc([N+](=O)[O-])c4)O[C@@H]3CC[C@@]2(C)[C@@H]1C/C=C1/C(=O)OC[C@H]1O (stereo not given in full),-38.1% (active)
16,Cc1c(C(=O)NNC(=O)c2ccc(Cl)cc2)nnn1-c1ccc(Cl)cc1,104% (inactive)
17,O=C(COc1ccc(NC(=O)Nc2ccc(Cl)c(Cl)c2)cc1)N=Nc1c(O)[nH]c2ccc(Cl)cc12,-48.4% (active)
18,C/C(=N\N=C1/C(=O)Nc2ccccc21)c1ccc2c(c1)Nc1ccccc1S2,56% (inactive)
19,COc1ccc2c(c1)c(-c1cc(N)n3nc(-c4cn(C)c5ccccc45)cc3n1)cn2C,-94.4% (active)
20,N#Cc1c(-c2ccc(Cl)cc2)nc2n[nH]c(-c3ccc(Cl)cc3)c2c1-c1cccs1,66.7% (inactive)

row,Structure (SMILES),growth
1,COc1ccc2oc3c4[nH]c5ccccc5c4c4c(c3c2c1)C(=O)N(C(=O)OC(C)(C)C)C4=O,-20.1% (active)
2,COc1ccccc1C(=O)NN1C(=O)/C(=C/C2=Cc3ccccc3OC2)SC1=S,99.9% (inactive)
3,O=C(CN1C(=O)/C(=C/c2ccccc2F)SC1=S)N1CCOCC1,93.4% (inactive)
4,O=c1oc2ccc(Br)cc2cc1C1=CSc2nc3sc4c(c3c(=O)n2N=C1)CCCC4,99.9% (inactive)
5,O=C(COc1ccc(NC(=O)Nc2ccc(Cl)c(Cl)c2)cc1)N=Nc1c(O)[nH]c2ccc(Br)cc12,-59.9% (active)
6,COc1c(F)ccc(C(=O)Nc2ccc3nc(NC(=O)C4CCCN(S(=O)(=O)c5cccc(C(F)(F)F)c5)C4)sc3c2)c1F (stereo not given),94.5% (inactive)
7,COCOc1cc2oc(C(=O)N[C@@H](Cc3ccccc3)C(O)C(=O)NCc3ccccc3)c(C)c(=O)c2cc1OCOC (stereo not given in full),22.2% (inactive)
8,COc1cc2nc(SCc3ccccc3)n(-c3ccc(Cl)cc3)c(=O)c2cc1OC,-19.9% (active)
9,COc1ccc2c(c1)c(-c1cc3nc(-c4cn(C)c5ncccc45)cc(N)n3n1)cn2C,-41.5% (active)
10,COc1cc(OC)cc(C(=O)Nc2cccc(-c3cn(-c4ccc(S(N)(=O)=O)cc4)nn3)c2)c1,39.4% (inactive)
11,COc1ccc(-c2nc(SCC(C)C)nc(NCCc3c[nH]c4ccccc34)c2C#N)cc1,80.4% (inactive)
12,COc1cc2c3c(n(CCCN4CCC[C@@H]4CO)c(=O)c2cc1OC)-c1cc2c(cc1C3=O)OCO2,-76.8% (active)
13,COc1cc2c(c(OC)c1OC)C(=O)CC(c1cccc(NC(=O)c3cccc([N+](=O)[O-])c3)c1)O2 (stereo not given),10.2% (inactive)
14,Cc1cccc(NC(=O)CN2CCN(c3ncnc4c3cnn4-c3ccccc3)CC2)c1,96% (inactive)
15,CC1=C(C(=O)OC(C)C)C(c2cccc(O)c2)NC(=S)N1 (stereo not given),104% (inactive)
16,CCN(CC)c1ccc(/C=N/Nc2nc(-c3ccc(C)cc3)cs2)c(O)c1,86.8% (inactive)
17,C/C(=N\N=C\c1cc([N+](=O)[O-])ccc1Cl)c1ccc2c(c1)Nc1ccccc1S2,16.6% (inactive)
18,CC1(C)CC[C@]2(C(=O)Nc3ccccc3)CC[C@]3(C)C(=CCC4[C@@]5(C)C[C@@H](O)[C@H](O)[C@@](C)(CO)C5CC[C@]43C)C2C1 (stereo not given in full),62.7% (inactive)
19,COc1ccc(-c2ccnc(SCc3cc4cc(OC)ccc4[nH]c3=O)n2)cc1,33.3% (inactive)
20,Cc1c(C(=O)NNC(=O)c2ccc(Cl)cc2)nnn1-c1ccc(Br)cc1,103% (inactive)

# — PubChem BioAssay (NCI)
